Compound activity (PubChem)
KB-V1 MDR tox: qHTS assay for MDR1-selective chemotherapeutics: Primary screen using the drug-selected MDR subline cells KB-V1. KB-V1 MDR cells viability, CellTiter-Glo, 72 h. Potency, µM (series often up to 46.1 µM), most hits filed as cytotoxic. 400,000 compounds, 3.4% hits. AID 1347076, 2019; note: % is set by controls: 0 for no effect and ±100 for the full control effect; nearly all actives have a fitted effect of over 60% in size
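Cytotoxicity via CellTiter-Glo luminescence after 72 h compound exposure at 37 degrees C. Cells: drug-selected KB-V1 line, DMEM phenol-red free plus 10% FBS. Compounds tested at multiple concentrations; normalized data fitted to concentration-effect curves.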
PINK1 expr mod: A Quantitative High throughput Screen to Identify Chemical Modulators of PINK1 Expression. Potency, µM (titrated, usually from 76.6 µM), for the others: top-dose activation (PINK1 increase), usual class: activators. PINK1 immunofluorescence, high-content cytometry, 24 h. AID 624263, 2012. 410,000 compounds, 0.2% hits; active = well fitted activation curve with a large enough effect; inconclusive = small, poorly fitted or top-dose-only effect; cell line not stated here; note: % of control where 0% means no effect; nearly all actives have a fitted effect of over 65% in size
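Compound titrations (5 concentrations, 24 h) on a stable cell line; DMSO and CCCP controls. Endpoint: fixed-cell PINK1 immunofluorescence with mitochondrial, cell and nuclear markers, scanned by microplate cytometer.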
MCF10A rerep: A quantitative high throughput screen for small molecules that induce DNA re-replication in MCF 10a normal breast cells; MCF 10A DNA re-replication, Hoechst nuclear intensity, 48 h; Potency, µM (top dose mostly 46.1 µM), for inactives: at the top dose activity, positive = re-replication, usual class: activators; 350,000 compounds, 2.9% hits; AID 624296, 2012; note: % of control where 0% means no effect; nearly all actives have a fitted effect of over 50% in size
SW480 rereplic: A quantitative high throughput screen for small molecules that induce DNA re-replication in SW480 colon adenocarcinoma cells | SW480 DNA re-replication, Hoechst DNA content imaging, 48 h | Potency, µM (titrated, usually from 46.1 µM), without a hit: at the highest dose re-replication activation, most hits filed as activators | 340,000 compounds, 1.8% hits | AID 624297, 2012; note: % of control where 0% means no effect; nearly all actives have a fitted effect of over 55% in size
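Image-based DNA-content assay: after two days of treatment, nuclei were labelled with the DNA dye Hoechst and imaged, and hits were compounds raising the count of nuclei showing high fluorescence intensity.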
TSG101-PTAP inh: qHTS Assay for Iinhibitors of HIV-1 Budding by Blocking the Interaction of PTAP/TSG101 | Potency, µM (series often up to 115 µM), for inactives: at the top dose activity change, negative = inhibition, hits mostly inhibitors | Fluorescence polarization, FITC-PTAP peptide / Tsg101 binding | AID 493005, 2010 | 340,000 tested, under 10 active | Tumor susceptibility gene 101 protein (Homo sapiens), Q99816; active = well fitted inhibition curve with a large enough effect in the main read-out, with a control signal flat, not every such curve was filed as active; inconclusive = small, poorly fitted or top-dose-only effect, or effect the other way, or a change in a side signal; inactive = no such curve, though single readings can be large or run the other way; note: % of control where 0% means no effect
Target sequence (Q99816 whole entry, looked up): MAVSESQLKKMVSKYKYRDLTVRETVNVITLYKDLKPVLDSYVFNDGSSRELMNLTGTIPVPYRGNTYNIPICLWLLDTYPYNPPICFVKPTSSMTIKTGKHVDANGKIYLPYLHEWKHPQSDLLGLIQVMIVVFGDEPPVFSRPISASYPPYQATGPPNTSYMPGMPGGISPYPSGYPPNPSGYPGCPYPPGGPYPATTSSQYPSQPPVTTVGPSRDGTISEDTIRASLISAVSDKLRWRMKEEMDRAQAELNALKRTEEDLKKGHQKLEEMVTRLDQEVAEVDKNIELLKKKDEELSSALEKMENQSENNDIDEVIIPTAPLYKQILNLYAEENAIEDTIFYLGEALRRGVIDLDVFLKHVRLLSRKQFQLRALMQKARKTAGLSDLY
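Compounds were pin-transferred onto Tsg101 binding domain (10 uM final) in HEPES pH 7.5 buffer, then FITC-PTAP peptide was added at 50 nM final. After 20 min at RT, polarization reported peptide displacement across a qHTS concentration series.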
KB-3-1 tox: qHTS assay for MDR1-selective chemotherapeutics: Primary screen using the parental adenocarcinoma cell KB-3-1 | KB-3-1 viability, CellTiter-Glo ATP luminescence, 72 h | Potency, µM (series often up to 46.1 µM), usual class: cytotoxic | 400,000 compounds, 1.4% hits; note: % is set by controls: 0 for no effect and ±100 for the full control effect; nearly all actives have a fitted effect of over 60% in size
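Parental KB-3-1 adenocarcinoma cells in phenol-red-free DMEM with 10% FBS were pin-treated with compounds at several concentrations, incubated 72 h at 37 °C, and viability read by CellTiter-Glo luminescence; concentration-effect curves were fitted after normalization.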
An asterisk follows results filed as active; i = inactive; ? = inconclusive; / = no result given; ! = not active in a repeat; [ ] = dose if it differs, or a comment. An excerpt weighted towards active compounds, which were near 6.8% of everything screened. Unless noted, calls come from the whole dose curve; as a rule, active = well fitted curve in the direction sought with a large enough effect; inconclusive = small, poorly fitted or top-dose-only effect, or another doubt; inactive = no such curve, though single readings can be large; an effect the other way counts as inactive or inconclusive. Potency is the fitted concentration of half-maximal effect.

SMILES	KB-V1 MDR tox	PINK1 expr mod	MCF10A rerep	SW480 rereplic	TSG101-PTAP inh	KB-3-1 tox
COc1ccc(/C=N\NC(=S)SCN2C(=O)C3CCC(C)(C2=O)C3(C)C)cc1 (stereo not given)	i	0.8%	?	3.5%	-0.4%	i
COc1ccc(C(=O)Oc2c(CN3CCOCC3)cc(Cl)c3cccnc23)cc1OC	?	-0.6%	1.9%	-14.7%	-3.4%	?
O=S1(=O)c2ccc(Br)cc2N2CCC[C@@H]2CN1C1CC1	i	1.5%	?	0.4%	-6.5%	i
c1ccc(-c2noc(-c3ccc4ccccc4c3)n2)nc1	5.8µM*	-3.1%	17.2%	-15.8%	-12.5%	?
CCn1c(SCc2c(Cl)cccc2Cl)nc2nc3c(cc2c1=O)CCCC3	i	4.6%	23.1µM*	?	-3.1%	i
Oc1ccccc1-c1nc(NCc2ccco2)c2ccccc2n1	i	1.7%	?	10.6%	-10.3%	i
CCc1cc(-c2n[nH]c(=S)n2Cc2ccccc2)cs1	20.6µM*	4.2%	3.2%	-1.0%	-0.3%	i
Cc1cccc(NC(=O)c2oc(=O)c3ccccc3c2-c2ccccc2)c1C	10.3µM*	8.6%	?	?	-0.4%	i
CCc1nnc(NC(=O)CSc2ncnc3scc(-c4ccc(C)cc4)c23)s1	6.51µM*	8.9%[38.3 µM]	?	4.4%	1.3%	i
O=C(CSc1nc2c([nH]c3ccccc32)c(=O)n1-c1ccccc1F)Nc1cccc(C(F)(F)F)c1	?	-0.8%	/	/	/	14.6µM*
COc1ccc(C(=O)Nc2ccc(-c3ccc(NC(=O)c4ccc(OC)cc4)c(OC)c3)cc2OC)cc1	i	4.2%	2.31µM*	-124.3%	0.2%	i
Cc1ccc(S(=O)(=O)Cc2ccc(C(=O)OCc3ccccc3)cc2)cc1	?	5.3%	?	12.6%	-5.3%	i
C=CCC[C@H](Cc1ccc(F)cc1)C(=O)OC[C@@H](Cc1c[nH]c2ccccc12)NC(=O)[C@H](CC=C)CC(=O)N(CCO)Cc1ccccc1	?	1.6%	18.4µM*	?	/	?
COc1cccc(NC(=O)NC2CCN(Cc3nnnn3Cc3ccc(F)cc3)CC2)c1	i	-0.1%	12.4%	1.3%	-2.6%	i
COc1ccc(-c2cn(-c3ccc(SC(F)F)cc3)c3[n+]2CCC3)cc1OC	i	0.8%	0.6%	-2.6%	-0.6%	i
CN(Cc1nc2ccccc2[nH]1)C(=O)C1CCC(=O)N(CCc2cccc(F)c2)C1 (stereo not given)	i	-0.2%	-2.1%	-2.8%	/	i
COc1cccc(N(C(=O)c2ccco2)c2nc(-c3sc(NC(=O)c4ccco4)nc3C)cs2)c1	i	-0.3%	?	?	-5.0%	5.8µM*
CCCCOC(=O)c1cc(=O)[nH]c2ccc(C)cc12	18.4µM*	-1.1%	-6.4%	4.5%	-4.7%	14.6µM*
CCOc1ccc(CCNC(=O)c2cc3sc(Cl)cc3n2C)cc1OCC	i	6.7%	24.8%	0.2%	-3.9%	?
CCOc1nc(SCCOc2ccc(C)cc2)nc(N(C)C)n1	i	0.0%	-16.6%	-15.0%	0.0%	i
O=S1(=O)c2ccc(Br)cc2N2CC[C@H](C2)N1Cc1ccc(Cl)cc1	?	4.7%	3.26µM*	6.51µM*	-4.1%	?
FC(F)Sc1ccc(NC(=S)NC2CCCC2)cc1	?	?	18.0%	-0.6%	0.4%	i
Cc1oc(C(C)(C)C)cc1C(=O)Nc1ccc2c(c1)OCO2	i	3.4%	0.3%	-9.6%	-0.7%	i
Cc1ccc(OC(=O)c2cccc(C(=O)Oc3ccc(C)cc3)n2)cc1	i	-0.7%	0.8%	-0.1%	-7.6%	i
Cc1ccc(S(=O)(=O)Oc2ccc(/C=C(/NC(=O)c3ccccc3)C(=O)O)cc2)cc1	i	-2.1%	-6.0%	4.2%	-2.5%	i
SMILES	KB-V1 MDR tox	PINK1 expr mod	MCF10A rerep	SW480 rereplic	TSG101-PTAP inh	KB-3-1 tox
Nc1nnnn1/N=C/C(Br)=C/c1ccccc1	?	-1.5%	2.59µM*	2.82µM*	-3.0%	?
O=[N+]([O-])c1cc(C(F)(F)F)ccc1NCCNC(=S)Nc1ccc(Cl)cc1	?	12.6µM*	-1.2%	?	-6.6%	i
Cc1cnc(CNc2ccnc(-c3ccccc3C)n2)cn1	/	-0.6%	/	/	/	/
COc1ccc(-c2cccc(-c3cc(=O)oc4cc(OC)cc(OC)c34)c2)cc1	1.16µM*	4.7%	0.206µM*	0.231µM*	1.7%	0.651µM*
COc1ccccc1-c1ncn(Cc2cccc(-c3ccccc3)c2)c1-c1cc(C)cc(C)c1	16.4µM*	/	/	/	/	?
O=C(COC(=O)c1ccccc1C(=O)c1ccc(Cl)c([N+](=O)[O-])c1)NC1CC1	i	-1.0%	3.26µM*	?	0.3%	8.2µM*
COc1ccc(NC(=O)/C(Cl)=C(/Cl)S(=O)Cc2ccccc2)cn1 (stereo not given)	8.2µM*	-6.1%	?	?	-3.1%	5.8µM*
COc1ncc2nc(CCc3ccccc3)c(=O)n(Cc3ccc(F)cc3)c2n1	/	0.6%	/	/	/	/
O=C(Cc1ccccc1)Nn1c(-c2ccccc2F)nc2ccccc2c1=O	i	-0.7%	-2.8%	-23.6%	-2.2%	i
OCC1OC([S-])[C@H](O)C(O)C1O.[Au+] (stereo not given in full)	/	/	29.9µM*	-1.9%	/	/
CC(=O)N(C)Cc1ccc(C(=O)CCl)cc1	i	0.6%	13µM*	?	-3.0%	i
CCn1c(SCC(=O)Nc2ccc(Cl)cc2)nc2nc3c(cc2c1=O)CCCC3	0.517µM*	2.2%	14.1%	?	-6.4%	i
CCOC(=O)c1c(-c2ccccc2)csc1NC(=O)c1cc(-c2ccc(C)c(F)c2)on1	i	-0.4%	/	/	/	i
CCCCN(Cc1ccccc1)S(=O)(=O)c1cc(Br)cc2c1N(C(=O)C1CC1)CC2	i	5.1%	/	/	/	i
O=C1CC(c2cccc(Br)c2)c2cc3c(cc2N1)CCC3 (stereo not given)	7.31µM*	8.6%[38.3 µM]	?	-3.1%	-12.3%	18.4µM*
C=C[C@@H]1c2cc(C)ccc2N(S(=O)(=O)c2ccc(C)cc2)[C@H](c2ccc(OC(C)=O)cc2)C1(C#N)C#N	7.31µM*	11.6%	3.26µM*	20.9%	-2.3%	6.51µM*!
COc1ccc(NS(=O)(=O)c2ccc3[nH]c4c(c3c2)CCCC4)cc1OC	/	3.0%	/	/	/	/
CSC1=NSC2=NC(=O)/C(=C/c3coc4ccccc4c3=O)C(=N)N12	?	9.2%	?	-0.5%	?	i
